Screens from PubChem.
DAX1 inh-1: DAX1 (NR0B1) inhibitors on StAR promoter, primary screen, cell-based, luminescence, SF-1 (NR5A1), full-length DAX-1. inhibition, % at 6.8 µM. HEK293T StAR-luciferase reporter, SF-1/DAX-1 repression relief. hit rate 1.1% among 370,000. AID 652010, 2013;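 active = inhibition above the mean over all tested compounds plus 3 SD, cut at about 3.6% in these data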;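 note: 0% = DAX-1 cells with DMSO and 100% = cells lacking DAX-1 with DMSO; higher inhibition means more luminescence from relief of DAX-1 repression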
DAX1 inh-2: DAX1 (NR0B1) inhibitors, primary screen, cell-based, HEK293, Gal4-DAX1, luciferase luminescence. hit rate 0.99% among 340,000. inhibition, % at 6.75 µM. Nuclear receptor subfamily 0 group B member 1 (Homo sapiens), P51843. HEK293 Gal4-DAX1 luciferase reporter;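 active = inhibition above the mean over all tested compounds plus 3 SD, cut at about 4.2% in these data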;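 note: 0% = DAX1-transfected cells with DMSO and 100% = empty-vector control cells with DMSO; inhibition shows as a rise in luminescence from relieved DAX1 repression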
Target sequence (P51843 207-470 limits assumed): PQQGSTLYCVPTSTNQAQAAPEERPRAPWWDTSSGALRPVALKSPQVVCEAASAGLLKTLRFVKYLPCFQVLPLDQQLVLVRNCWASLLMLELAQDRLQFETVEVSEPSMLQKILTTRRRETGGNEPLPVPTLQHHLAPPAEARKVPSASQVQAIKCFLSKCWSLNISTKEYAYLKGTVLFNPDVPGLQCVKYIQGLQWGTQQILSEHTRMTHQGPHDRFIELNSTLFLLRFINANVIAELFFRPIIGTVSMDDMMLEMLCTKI
ssDAF12 agonist: S. stercoralis DAF-12 nuclear receptor activators, primary screen, cell-based, luminescence, HEK293, GRIP1 co-expression, lit1-tk-luc; AID 652126, 2013; HEK293 ssDAF-12/GRIP1 lit1-tk-luc reporter; % of 3 µM dafachronic acid response; hit rate 1% among 370,000; Nuclear hormone receptor DAF-12 (Strongyloides stercoralis); activation, % at 6.8 µM;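 active = activation above the mean over all tested compounds plus 3 SD, cut at about 0.9% in these data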;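 note: 0% = DMSO-only wells and 100% = 3 µM delta7-dafachronic acid wells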
hcDAF-12 act: H. contortus DAF-12 nuclear receptor activators, primary screen, cell-based, luminescence, HEK293, lit1-tk-luc reporter; AID 652067, 2013; hit rate 1.4% among 370,000; activation, % at 6.8 µM; HEK293 hcDAF-12 lit1-tk-luc reporter; 0% DMSO, 100% Δ7-dafachronic acid;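 active = activation above the mean of all tested compounds plus 3 SD, cut at about 5.5% in these data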;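 note: 100% = response to 3 µM Δ7-dafachronic acid high control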
hgDAF12 agonist: H. glycines DAF-12 receptor agonists, primary screen, cell-based, luminescence, HEK293, GAL4 fusion, UAS-luciferase; AID 687014, 2013; hit rate 1.8% among 370,000; HEK293 GAL4-hgDAF12 UAS-luciferase reporter, agonist luminescence; normalized to butyrate control; Nuclear hormone receptor DAF-12 (Heterodera glycines), GAL4 fusion; activation, % at 6.8 µM;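 active = activation above a cutoff set at the mean of all screened compounds plus 3 SD, cut at about 10% in these data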;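 note: 0% = DMSO wells and 100% = sodium butyrate wells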
DAX1 inh confirm: DAX1 (NR0B1) inhibitors relieving SF-1 repression, confirmation, cell-based, luminescence, HEK293T, full-length DAX-1, SF-1 activated StAR promoter | shares compounds with DAX1 inh-1 | inhibition, % at 6.8 µM | hit rate 87% among 2,400 | HEK293T StAR-promoter luciferase reporter, SF-1/DAX-1 repression;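 active = inhibition above the average of every tested compound plus 3 SD, cut at about 3.8% in these data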;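 note: 0% = DAX-1 cells with DMSO and 100% = no DAX-1 control cells with DMSO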
SF1 AF2mut Luc: StAR reporter signal changes without DAX1, counter-screen for DAX1 inhibitor project, cell-based, luminescence, AF-2 mutant SF-1, transactivation; inhibition, % at 6.8 µM; hit rate 78% among 2,400; shares compounds with DAX1 inh-1; AID 652136, 2013; HEK293 StAR-luciferase, SF-1 AF2 mutant;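 active = inhibition above the mean of all tested compounds plus 3 SD, cut at about 3% in these data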;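 note: 0% = DAX-1 transfected cells with DMSO and 100% = cells without DAX-1 with DMSO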
Starred values were filed as active, the others as inactive. Compounds with a hit are over-represented: about 4.1% of the library has one in this group of screens.

For O=C(NC1CCCCN(Cc2ccc(Cl)cc2)C1=O)c1ccc(F)c(F)c1 (configuration not stated) the results were DAX1 inh-1 -2, ssDAF12 agonist 0, hcDAF-12 act -3 and hgDAF12 agonist 1.
COC(=O)[C@]12C[C@H](CC(=O)NCc3cccc4ccccc34)C(=O)N(Cc3ccccc3)C1=C[C@H](C(C)C)O[C@@H]2C1CC1 was read as DAX1 inh-1 0, ssDAF12 agonist -1, hcDAF-12 act 0 and hgDAF12 agonist 0.
`COC(=O)C1CN(C2CCCC2)CCS(=O)(=O)N1Cc1ccccc1` (configuration not stated) gave DAX1 inh-1 -1, ssDAF12 agonist -1, hcDAF-12 act -1 and hgDAF12 agonist -2.
`CC(=O)Nc1ccc(C(C)=NNC(=O)C2CCCC2)cc1` gave DAX1 inh-1 4.6*, ssDAF12 agonist 0, hcDAF-12 act 1, hgDAF12 agonist 3, DAX1 inh confirm -2 and SF1 AF2mut Luc -1.
`COc1ccc(C(CNC(=O)c2cccc(S(=O)(=O)N3CCCC3)c2)N2CCCC2)cc1` (configuration not stated) gave DAX1 inh-1 5.6*, DAX1 inh-2 1, ssDAF12 agonist -1, hcDAF-12 act 0, hgDAF12 agonist 3, DAX1 inh confirm 3 and SF1 AF2mut Luc 3.
C=C1CCCC2OC(CC3=CC4/C(C)=C/CC(C)CC(/C=C(\C)C(O)C5CC(O)C(O)C(CCC(O)/C=C/C(C)=C/CCC6=NCCC(C3)C64C)O5)OC(=O)CC3OC(C(O)C1)C(O)C3O)CC(O)C2O (configuration not stated) was read as DAX1 inh-1 7.9*, ssDAF12 agonist 0, hcDAF-12 act 5.8*, hgDAF12 agonist 0, DAX1 inh confirm 11* and SF1 AF2mut Luc -3.
For CNc1cc(-c2ccc(OC)c(OC)c2)ncn1 the results were DAX1 inh-1 5.3*, ssDAF12 agonist 0, hcDAF-12 act 4, hgDAF12 agonist 12*, DAX1 inh confirm 9.5* and SF1 AF2mut Luc 4.8*.
CN(C(=O)[C@@H](Cc1ccccc1)NC(=O)[C@H]1O[C@@H](n2ccc(=O)[nH]c2=O)[C@H](O)[C@@H]1O)C1CCCCC1 was read as DAX1 inh-1 0, ssDAF12 agonist 0, hcDAF-12 act 0 and hgDAF12 agonist 5.
Screening CCCc1ccc(Oc2cc(Cl)nc(N)n2)cc1 returned DAX1 inh-1 1, DAX1 inh-2 2, ssDAF12 agonist -1, hcDAF-12 act 1 and hgDAF12 agonist 3.
`Cc1ccc(NC(=O)C(=O)NCCCN2CCCC2=O)cc1` gave DAX1 inh-1 6.5*, DAX1 inh-2 0, ssDAF12 agonist 0, hcDAF-12 act 5, hgDAF12 agonist 12*, DAX1 inh confirm 9.7* and SF1 AF2mut Luc 6.5*.
For O=C(O)c1ccc(COc2ccccc2/C=C2/NC(=O)N(c3cccc(Cl)c3)C2=O)cc1 the results were DAX1 inh-1 0, DAX1 inh-2 0, ssDAF12 agonist 0, hcDAF-12 act -3 and hgDAF12 agonist -1.
`O=C(NNC(=S)Nc1ccccc1)c1cccnc1` gave DAX1 inh-1 5.1*, DAX1 inh-2 0, ssDAF12 agonist -1, hcDAF-12 act 0, hgDAF12 agonist 3, DAX1 inh confirm 3.6* and SF1 AF2mut Luc 5.6*.
`Cc1cccc(C)c1-n1nnnc1C1c2ccccc2C(=O)N1C1CC1` (configuration not stated) gave DAX1 inh-1 4.9*, ssDAF12 agonist -1, hcDAF-12 act 0, hgDAF12 agonist 0, DAX1 inh confirm -2 and SF1 AF2mut Luc -1.
`O=C(Nc1nccs1)c1ccc(-c2ccccc2[N+](=O)[O-])o1` gave DAX1 inh-1 5.2*, DAX1 inh-2 1, ssDAF12 agonist 0, hcDAF-12 act 3, hgDAF12 agonist 10, DAX1 inh confirm 7.2* and SF1 AF2mut Luc 6.3*.
CCOC(=O)C1(Cc2cccc(OC)c2)CCCN(C(=O)CCN2CCCO2)C1 (configuration not stated) was read as DAX1 inh-1 4.8*, DAX1 inh-2 1, ssDAF12 agonist 0, hcDAF-12 act 3, hgDAF12 agonist 11*, DAX1 inh confirm 7.0* and SF1 AF2mut Luc 5.8*.
COC(=O)C1=CC(=O)C=C(OC)[C@@]12Oc1cc(C)cc(OC)c1C2=O was read as DAX1 inh-1 -1, ssDAF12 agonist -2, hcDAF-12 act -2 and hgDAF12 agonist -9.
Screening CCCCOc1ccc(C(=O)N/C(=C\c2ccc(OC)cc2)C(=O)OCc2ccco2)cc1 returned DAX1 inh-1 0, DAX1 inh-2 0, ssDAF12 agonist -1, hcDAF-12 act -2 and hgDAF12 agonist -2.
Screening CSc1ccc(C2C(C(=O)c3ccco3)=C(O)C(=O)N2c2nnc(SC)s2)cc1 (configuration not stated) returned DAX1 inh-1 6.4*, DAX1 inh-2 -1, ssDAF12 agonist -1, hcDAF-12 act 4, hgDAF12 agonist 12*, DAX1 inh confirm 3 and SF1 AF2mut Luc 3.1*.
O=C(COc1ccc(Cl)cc1Cl)NC(=O)NC1CCCC1 was read as DAX1 inh-1 5.0*, DAX1 inh-2 0, ssDAF12 agonist 0, hcDAF-12 act 3, hgDAF12 agonist 12*, DAX1 inh confirm 4.1* and SF1 AF2mut Luc 1.
`COc1ccc(Cn2c(O)c(C=Nc3ccc(OC)cc3)c3ccccc3c2=O)cc1` gave DAX1 inh-1 0, DAX1 inh-2 0, ssDAF12 agonist -2, hcDAF-12 act -2 and hgDAF12 agonist -2.
CCOC(=O)[C@]12CCCCC/C=C\1N(CCc1ccc(Cl)cc1)C(=O)[C@H]2CC(=O)NCc1ccc(OC)c(OC)c1 was read as DAX1 inh-1 -1, ssDAF12 agonist -1, hcDAF-12 act -3 and hgDAF12 agonist 3.
N#Cc1cc2c(nc1SCC(N)=O)CCCCC2 was read as DAX1 inh-1 4.8*, DAX1 inh-2 1, ssDAF12 agonist 0, hcDAF-12 act 3, hgDAF12 agonist 5, DAX1 inh confirm 7.3* and SF1 AF2mut Luc 4.5*.
Screening CN1CCN(c2ccc(-c3cccc(NC(=O)COc4ccccc4)c3)nn2)CC1 returned DAX1 inh-1 10*, DAX1 inh-2 1, ssDAF12 agonist 1, hcDAF-12 act 5, hgDAF12 agonist 13*, DAX1 inh confirm 7.2* and SF1 AF2mut Luc 2.
